In all, about 69,000 compounds went through this assay and about 8,600 (12%) showed an effect of 50% or more. The sample holds strong results, similar compounds and a random draw of the others, so the mix is not that of the screen.

The test system of this assay is Plasmodium berghei. The assay can be described thus: Screen against P. berghei liver stage (PbLuc), transformed with Luciferase, at 10uM. It counts as functional, HepG2. Conditions: tested at 10 uM.
Consider `CNCC(=O)N1CC(c2cc(Nc3ncccn3)nc(C)n2)C1`, for which the INHIBITION is given as 29.6%.

In the case of `CC(C)Oc1ccccc1CNC(=O)N(C)C(C)CS(C)(=O)=O` (configuration not stated), the INHIBITION was 33.2%. On to `O=C(NCCN1CCC(c2cccs2)CC1)Nc1cccs1`, for which the INHIBITION is 9.54%. Next, `CCc1nc(NS(=O)(=O)c2ccc(F)cc2C)no1`: -3.16%; `O=C(c1ccoc1)N1CCc2c(COCC3CC3)cncc2C1`: 64.9%; `COC(=O)CNC(=O)c1nc(Cl)sc1C(C)C`: -17.6%. As to `CC(NC(=O)CN1CCN(c2cccc(Cl)c2)CC1)c1ccco1` (configuration not stated), the INHIBITION is 22.6%. Consider `Cn1cc(C(=O)N2CCCC(Cc3cccc4ncccc34)C2)cn1` (configuration not stated), for which the INHIBITION was 85.7%. The value for `CCN1CCc2c(cccc2NC(=O)CN(C)C2CCSC2)C1` (configuration not stated) was 34.1%. As to `c1cnc(N2CCOCC3(CNCCO3)C2)nc1` (configuration not stated), the INHIBITION is 22.2%.

Regarding `CCn1cc(S(=O)(=O)N2CCCC3(CC=CNC3=O)C2)c(C)n1` (configuration not stated), the INHIBITION was found to be -42.9%. The value for `CCN1CCCC2(CCN(Cc3nnc(C4CC4)o3)C2)C1=O` (configuration not stated) was -9.18%; that for `CCc1ncc(C(=O)N2CCCN(C3CCCCC3)CC2)cn1` was 37.7%; that for `c1cnnc(N2CCCC(NCc3nc(-c4ccsc4)no3)C2)c1` (configuration not stated) was 59.3%. Take `COc1ncccc1CN1CCC2[C@H]1CCN2CCN(C)C` (some centres not stated): the INHIBITION is -20.1%. As to `Cc1cnn(C2CCCN(C(=O)c3cc(C4CC4)on3)C2)c1` (configuration not stated), the INHIBITION turned out to be 59%. As to `CCc1cn[nH]c1C1CCN(c2cc(C)c3ccc(OC)cc3n2)CC1`, the INHIBITION came out at 71.1%.

For the compound `CCCn1nc2c(cc1=O)CN(CCN1CCCC1=O)CC2`, the INHIBITION amounted to -7.35%. With `CCn1cc(NC(=O)NCC(c2ccc(OC)cc2)N(C)C)cn1` (configuration not stated), the INHIBITION worked out at 34.85%.

On to `Cc1cc2nc(SCC(=O)N3CCCC3)n(-c3ccccc3)c(=O)c2[nH]1`, for which the INHIBITION was 16.6%. Consider `CC(C)c1nn(C)c(N(C)C)c1CNCc1ccc2c(c1)OCO2`, for which the INHIBITION is on record as 3.75%.

Turning to `COC(=O)C(NC(=O)c1ccc(C)cc1C)c1cccnc1` (configuration not stated), the INHIBITION was 42.4%.

Regarding `CS(=O)(=O)NCC1CCCN(C(=O)Nc2cccc3ccccc23)C1` (configuration not stated), the INHIBITION was -31.3%. With `CCc1nn(-c2cc(Oc3ccccc3)nc(C)n2)c(N)c1C#N`, the INHIBITION is reported as 31.8%.

With `Cc1ncnc2c1CCN(c1cc(C(F)(F)F)ncn1)CC2`, the INHIBITION was -17%. On to `CCC(C)(NCC(=O)Nc1ccccc1)c1nc(C)cs1` (configuration not stated), for which the INHIBITION was determined as 9.3%. As to `O=C(COC1CCCCC1)N1CCCC(n2ccnc2)C1` (configuration not stated), the INHIBITION is listed as -29.8%. As to `CC(=O)c1ccc(C(=O)N2C[C@H]3CC[C@@H](C2)N(Cc2ccccc2)C3)s1`, the INHIBITION was found to be -52.1%. As to `COc1cccc(CN(C)CC2=Nc3ccccc3S(=O)(=O)N2)c1`, the INHIBITION came out at 69.7%. The value for `COCCN(Cc1cnn(C)c1)c1nc(C)nc2sccc12` was -39.2%; that for `Cc1ccc(N2CCCC(NCc3c(C)noc3C)C2)nn1` (configuration not stated) was -89%; that for `O=C1CC(c2cccs2)Cc2[nH]c(=O)ccc21` (configuration not stated) was -32.1%. As to `COc1ccc(Oc2ncccc2C(N)=O)cc1CN1CCCC1`, the INHIBITION was found to be 51.2%. Regarding `Cn1cc(CN2CCc3ncnc(N4CCCC4)c3CC2)cn1`, the INHIBITION was found to be 30.5%. Turning to `CC(O)CN(C(=O)NC1CCN(CC2CCCCC2)CC1)C(C)C` (configuration not stated), the INHIBITION stood at 21.2%. The value for `Cc1ccoc1C(=O)NC1CCN(CC(=O)N(C)c2ccccc2)CC1` was 22.3%; that for `Cc1ccccc1SC1CCN(C(=O)C2[C@H]3CNC[C@@H]23)CC1` (some centres not stated) was 90.7%. Regarding `CN(C)CC(=O)N1CCc2onc(Cn3cccn3)c2C1`, the INHIBITION is 33.4%. The value for `COCCN(CCOC)c1nc2c(s1)c(C)nn2C` was 65.6%; that for `Cc1nc(C)c(-c2ccn(CC(=O)Nc3cnn(C)n3)n2)s1` was 82.4%. As to `CC(O)C(=O)N1CCC(c2[nH]ncc2-c2ccccc2)CC1` (configuration not stated), the INHIBITION is reported as 1.66%.

Regarding `CCCNC(c1cccnc1)c1ccc(F)c(C)c1` (configuration not stated), the INHIBITION was -24.7%. Next, `Cc1cc(C)c(S(N)(=O)=O)cc1C(=O)NCCN1CCCCC1`: 42.1%.

With `COc1ccc2c(c1)[nH]c1c(N(C)CC3OCCO3)ncnc12`, the INHIBITION is recorded as -13.6%. The value for `Fc1cnc(N2CCCC3(CCN(Cc4ccoc4)C3)C2)nc1` (configuration not stated) was 40.4%; that for `CCn1cnnc1CNC(=O)N1CCC(OCc2ccccc2)CC1` was 23.4%. Next, `CC(Cn1cc(Br)cn1)C(=O)Nc1ccn(C)n1` (configuration not stated): 15.7%; `CN(C)C(=O)CO[C@H]1CN(Cc2ccc(F)cc2)[C@@H]2CCCO[C@H]12`: 25.1%; `c1nnc(Nc2cncc(C3CCCN3)n2)s1` (configuration not stated): 13.285%. Next, `CCS(=O)(=O)N1CCc2c(COCCN(C)C)cncc2C1`: 24%; `Cc1ccc(-c2nc(CN3CCOC(Cn4cccn4)C3)co2)cc1` (configuration not stated): 49.8%; `CN1CC[C@@H]2[C@@H]1CCN2Cc1ccc2c(c1)OCO2`: 35.8%.

For the compound `Cn1nc(Cn2ccnc2)c2c1CN(C(=O)c1ccoc1)C2`, the INHIBITION stood at 47.4%. The value for `CSc1ccccc1CN1CCn2nc(CNC(C)=O)cc2C1` was 55.4%; that for `Cc1cc(CNc2ccnn2CC(C)C)ccc1-n1cncn1` was 89.7%. With `CCOc1ccc(C(=O)N2CCN(c3nccn3C)CC2)cc1`, the INHIBITION is 14.3%. The value for `Cc1ccc2ncccc2c1CN1CC[C@H](N(C)C)[C@H](CCC(=O)O)C1` was -102%. On to `CN(Cc1ccc(Cl)c(Cl)c1)C(=O)CNC(N)=O`, for which the INHIBITION was determined as -36.3%. With `Cc1noc(COCC(=O)Nc2cc(C)c(Br)cn2)n1`, the INHIBITION is given as -21.8%. Regarding `CN1CCC(C(=O)NCCC2CN(c3cnn(C)c(=O)c3)CCO2)CC1` (configuration not stated), the INHIBITION is 23.6%.

`CCCc1noc(CCC(=O)N2CCCC2Cn2cc(C)cn2)n1` (configuration not stated): the INHIBITION is -13.5%. Consider `Cc1c(C(=O)O)sc2nc(Cc3ccccc3)nc(N)c12`, for which the INHIBITION was -2.27%. Next, `O=C(NCC1CC1)[C@@H]1C[C@@H]2CCN(Cc3ccoc3)C[C@@H]2O1`: -10.3%. The value for `COCCOC1CCN(C(=O)NCc2cc(C)oc2C)CC1` was 53.7%; that for `O=C(NCCc1c[nH]cn1)c1ccc2c(c1)C(=O)N(C1CCCC1)C2=O` was 36.6%; that for `O=C(NCc1cn2c(n1)CN(CC1CCOCC1)CC2)C1CCC1` was 60.2%. The value for `O=C(CCN1CCN(c2ccc3nncn3n2)CC1)N1CCCCC1` was -19.9%; that for `Cc1ncnc(NC(CC(C)(C)C)c2cccnc2)c1C` (configuration not stated) was 40.3%; that for `CN(C)[C@@H]1CCN(S(=O)(=O)C2CC2)[C@H]1Cc1ccccc1` was 27.5%. `CCc1nc(N)nc(NCCC(=O)N2CCCC2)c1C`: the INHIBITION was found to be 62.8%. Next, `N#CCSCC(=O)NCC1CCCCC1`: 18.6%; `COc1ccc(CCCC(=O)NCc2c(C)noc2C)cc1F`: 29.3%. The value for `Cc1ccccc1OCC(O)CN1CCC(c2ccn[nH]2)CC1` (configuration not stated) was -17.6%; that for `CC(C)c1n[nH]c(C2CN(C(=O)c3cc(Cl)c[nH]3)CCO2)n1` (configuration not stated) was -17.4%; that for `COCC1CC2(CCN(Cc3nc(C)cs3)CC2)CO1` (configuration not stated) was 14.9%. Next, `O=C([C@@H]1COC[C@H]2CN(C3CCCC3)C[C@H]21)N1CCCO1`: 35.4%; `CN1C(=O)C(c2ccccc2)CC12CCN(CCO)CC2` (configuration not stated): -9.26%. On to `COCCN1C[C@@H]2CN(Cc3ccoc3)CCC[C@]2(C(=O)O)C1`, for which the INHIBITION came to -9.02%. Consider `Cc1ccc(NC2CCN(C(=O)COc3cccnc3)CC2)nn1`, for which the INHIBITION was 44.6%.

For the compound `CCS(=O)(=O)NCC1OCCc2cn(CC3CCOCC3)nc21` (configuration not stated), the INHIBITION amounted to 66.8%. Next, `Cc1ccc(NC2CCN(C(=O)Cn3nc(C)cc3C)CC2)nn1`: 3.81%; `O=C(O)[C@@H]1CN(C(=O)CCC(F)(F)F)C[C@H]1c1ccncc1`: 11.6%. As to `Cc1ccc(C(C)NC(=O)N2CCCN(CC(F)F)CC2)s1` (configuration not stated), the INHIBITION stood at 60.9%. Take `CC[C@@H]1N(Cc2ccoc2)CCC[C@]12CCC(=O)N2CCOC`: the INHIBITION is recorded as -11.2%. Take `O=C(O)C1(Cc2cccc(-c3cccs3)c2)CCCNC1` (configuration not stated): the INHIBITION was 29.05%. Consider `O=C(c1cccc2c1OCO2)N1CCCC(n2cccn2)C1` (configuration not stated), for which the INHIBITION is given as 28.5%. The value for `Cn1cc(NS(=O)(=O)c2ccc(F)c(F)c2)ccc1=O` was 23.5%; that for `CCn1nc(C)cc1C(=O)N1CCC(Nc2ccc(C)nn2)CC1` was 57.7%. The value for `CC(=O)N1CCCC(c2ccc(Br)cn2)C1` (configuration not stated) was 29.2%; that for `CN(CC(=O)N1CC(C)(C)[C@](O)(C2CC2)C1)Cc1ccncc1` was 41.5%; that for `O=C(NCCn1ccc(-c2ccncc2)n1)C1CC1` was 52.6%. `Cc1cc(C2CCCN(S(=O)(=O)c3cn(C)cn3)C2)ccn1` (configuration not stated): the INHIBITION is listed as 12.8%. With `CCC(C#N)NC(=O)c1cc(Br)c2c(c1)OCCO2` (configuration not stated), the INHIBITION is on record as -36.1%. On to `Cc1ccccc1CCNC(=O)C1CC(=O)N(CC(F)(F)F)C1` (configuration not stated), for which the INHIBITION came to 55.5%. The value for `Cc1nn(C2CCS(=O)(=O)C2)c(O)c1Cc1ccccc1` (configuration not stated) was 36.9%; that for `Cc1sc(CNS(N)(=O)=O)nc1-c1ccc(Cl)cc1` was -20.6%.

Regarding `NC(=O)CC1CCN(c2cncc(OCc3ccccc3)n2)CC1`, the INHIBITION was 12.4%. `CC(C)N1CCC(Cc2cncc(-c3ccccc3C(=O)O)n2)C1` (configuration not stated): the INHIBITION is 15.9%. Take `CCn1c(-c2ccccc2)nn(CC(=O)NCCc2ccc(C)o2)c1=O`: the INHIBITION is recorded as -19.1%.

For the compound `CC(C)C1CN(C(=O)c2ccccc2)CCS1` (configuration not stated), the INHIBITION turned out to be 61.3%. Next, `Cc1ccc(-c2noc(CN3CCn4c(nnc4C4CC4)C3)n2)cc1`: -32.345%; `Cc1cccc(C(C)(C)CNc2cn[nH]c(=O)c2Cl)c1`: -5.92%.

(Values after ChEMBL document CHEMBL4513216, “Probing the Open Global Health Chemical Diversity Library for Multistage-Active Starting Points for Next-Generation Antimalarials” (ACS Infect Dis, 2020).)
